From PubChem BioAssay (NCI) come the findings set out here.

Molecules are shown by their SMILES. The panel holds about 83,000 compounds, 20% with a hit somewhere; the sample as a whole holds those more often.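 Method: cells in 96-well plates; compound added at one concentration; 48 h incubation; percent growth measured; values under 10 scored active.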 Calls of active or inactive are those of the source.

For this assay, the system named is NCI-H322M lung. Briefly: NCI-60 one-dose screen, 48 h (100 = growth as untreated, 0 = no growth, -100 = all killed). As to conditions: 10 µM unless noted.
As for `COc1cnc2c(c1)C(=O)c1c-2n(CCCN2CCC(N)CC2)c(=O)c2cc([N+](=O)[O-])ccc12`, the growth was 52.8% (inactive).
Regarding `C=CC(=O)Nc1cc2c(Nc3ccc(F)c(Cl)c3)ncnc2cc1OCCCN1CCOCC1`, the growth is -15.2% (active).
Next, `NC(=O)c1c(OCc2c(F)cc(Br)cc2F)nsc1NC(=O)NCCCCN1CCCC1`: 15.4% (inactive); `CCc1nc2ccc(Cc3ccc(C(=O)NO)cc3)cc2c(=O)n1CCc1ccccc1`: 12.1% (inactive).
Take `Cc1cc(N(CCNc2ccnc3cc(Cl)ccc23)Cc2ccc3c(c2)OCO3)nc(N2CCN(C)CC2)n1`: the growth was 41.5% (inactive).
`Cc1ccc2oc(=O)cc(-c3cc(-c4cc5ccccc5oc4=O)nc(N)c3C#N)c2c1`: the growth is 72.8% (inactive).
On to `Cc1[nH]c(/C=C2\C(=O)Nc3ccc(F)cc32)c(C)c1C(=O)NC[C@H](O)CN1CCOCC1`, for which the growth is 26.2% (inactive).
In the case of `O=C(Nc1cn[nH]c1-c1nc2ccc(CN3CCOCC3)cc2[nH]1)NC1CC1` it was 37.6% (inactive); in that of `O=C1CSC(c2c(F)cccc2Cl)N1NC(=O)C(O)(c1ccccc1)c1ccccc1` (stereo not drawn), 102% (inactive); in that of `O=C1C=CC2(NN=C(c3ccccc3)N2c2cccc(Cl)c2)C(Cl)=C1` (stereo not drawn), 82.6% (inactive).
Consider `Cc1ccc(N=C2CSc3nnc(-c4csc5c4CCCC5)n3N2)cc1`, for which the growth was 57.9% (inactive).
As for `Cc1cc(-c2cc(OC(=O)c3ccccc3)ccc2Cl)cc2nnc(Nc3ccc(OCCN4CCCC4)cc3)nc12`, the growth is 102% (inactive).
Turning to `Cc1cc(O)cc(-c2c(-c3ccnc(-c4cccnc4)c3)cnn2C)c1`, the growth was 66.6% (inactive).
